Most compounds without a hit are left out; they make up all but 3% or so of the library.
SENP8 block-1: SENP8 (human) protease inhibition; recombinant SENP8, Nedd8 substrate fluorescence; Q96LD8; hit rate 0.64% among 360,000; AID 602440; inhibition, % at 20 µM; in the data active = inhibition mostly above about 40%, no sharp cut-off; inactive = mostly below about 27%
PPC-1+TRAIL kill: PPC-1 cancer cell killing with TRAIL present; cell killing (% activity), % at 4 µM or 5 µM; PPC-1 cells + TRAIL, ATPLite viability luminescence; hit rate 0.41% among 220,000; AID 1443;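 active = cell killing above 50% in the first pass at 4 µM, then a duplicate retest at 5 µM averaging 50% or more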;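 also: plate controls were cells with TRAIL plus DMSO for no effect and medium-only wells lacking cells for full effect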
C8 TRAIL sens: caspase-8 TRAIL sensitization | NB7+C8 cells + TRAIL, ATPlite viability luminescence | inhibition (viability loss, TRAIL sensitization), % at 10 µM | hit rate 1% among 360,000 | AID 624354;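 active = compounds causing at least 50% loss of cell viability in the single-dose screen, relative to plate controls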
SENP7 block: SENP7 protease inhibition. Q9BQF6. recombinant SENP7, Z-RLRGG-aminoluciferin luminescence, 40 min. inhibition, % at 5 µM. hit rate 1.5% among 330,000. AID 434973;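 active = inhibition above about 50% at the single test dose, limit read from the data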;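 also: plate controls were DMSO with enzyme for no effect and no enzyme buffer wells for full effect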
Target sequence (Q9BQF6 706-1050 limits assumed): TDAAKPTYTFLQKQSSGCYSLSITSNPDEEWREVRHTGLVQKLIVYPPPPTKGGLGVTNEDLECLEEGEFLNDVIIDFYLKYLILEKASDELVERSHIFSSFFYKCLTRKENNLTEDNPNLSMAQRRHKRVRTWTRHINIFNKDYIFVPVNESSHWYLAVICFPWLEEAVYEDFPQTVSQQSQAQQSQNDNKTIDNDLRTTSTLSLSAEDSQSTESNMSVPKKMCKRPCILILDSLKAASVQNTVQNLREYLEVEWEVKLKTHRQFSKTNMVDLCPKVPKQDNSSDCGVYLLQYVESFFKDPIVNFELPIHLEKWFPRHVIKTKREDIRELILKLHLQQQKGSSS
SENP8 block-2: blocks the human protease SENP8 | Q96LD8 | purified SENP8, Z-RLRGG-aminoluciferin cleavage, luminescence | inhibition, % at 10 µM | hit rate 1.2% among 330,000 | AID 2540; in the data active = inhibition above about 50%
SENP6 block: inhibitors of human SENP6 protease | Q9GZR1 | Recombinant SENP6 catalytic domain, aminoluciferin luminescence | inhibition, % at 10 µM | hit rate 1.8% among 330,000 | AID 2599;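 active = inhibition above about 50% at the single tested dose, limit read from the data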;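 also: plate controls were DMSO wells with enzyme for no effect and DMSO wells lacking enzyme for full effect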
SENP8 confirm: human SENP8 inhibition, confirmed | shares compounds with SENP7 block | Recombinant SENP8, Z-RLRGG-aminoluciferin luminescence, 60 min | inhibition, % at 12.5 µM | hit rate 40% among 6,200 | AID 488912;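 active = mean inhibition across replicates above about 50%, limit read from the data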
SENP6 conf: confirmation of human SENP6 protease inhibitors. AID 488915. inhibition, % at 12.5 µM. shares compounds with SENP7 block. recombinant SENP6, Z-RLRGG-aminoluciferin luminescence. hit rate 58% among 6,200
SENP7 confirm: confirmation of human SENP7 protease inhibitors; shares compounds with SENP7 block; recombinant SENP7, Z-RLRGG-aminoluciferin luminescence, 40 min; inhibition, % at 12.5 µM; hit rate 69% among 6,200; AID 488917
Casp3 select: selectivity test for SENP inhibitors: human caspase-3 inhibition; inhibition, % at 12.5 µM; hit rate 60% among 6,200; shares compounds with SENP7 block; purified caspase-3, Z-DEVD-aminoluciferin luminescence, 60 min; AID 488918;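 active = mean inhibition above about 50%, limit read from the data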;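 also: plate controls were enzyme with DMSO for no effect and wells without caspase-3 for full effect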
Target sequence (P42574 28-227 limits assumed): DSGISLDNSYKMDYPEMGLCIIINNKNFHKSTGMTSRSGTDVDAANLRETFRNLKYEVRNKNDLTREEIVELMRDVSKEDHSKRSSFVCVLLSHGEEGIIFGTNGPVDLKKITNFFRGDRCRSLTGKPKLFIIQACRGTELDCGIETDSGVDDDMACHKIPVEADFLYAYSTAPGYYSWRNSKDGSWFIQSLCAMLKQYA
Luc interf: interferes with luciferase luminescence in SENP counter-screen. shares compounds with SENP7 block. Pre-incubated SENP8/Z-RLRGG-aminoluciferin, luciferase luminescence interference. inhibition, % at 12.5 µM. hit rate 39% among 6,200. AID 488919;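 active = mean inhibition above about 50% when retested at one dose, limit read from the data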;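 also: plate controls were DMSO wells with completed reaction for no effect and substrate without enzyme for full effect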
An asterisk follows results filed as active.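 The calls were made as follows, unless noted: active = mean inhibition above about 50% in the one-dose retest (limit read from the data); inactive = the rest.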

Results for O=C(O/N=C/C1=C(Cl)c2ccccc2CC1)c1ccc(F)cc1 ?
SENP8 block-1: -2.5; PPC-1+TRAIL kill: -2.2; C8 TRAIL sens: 0.5; SENP7 block: 64.0*; SENP8 block-2: -10.6; SENP6 block: -14.9; SENP8 confirm: 10.2; SENP6 conf: 12.6; SENP7 confirm: 17.0; Casp3 select: 30.9; Luc interf: 1.7

How did Fc1ccc(-c2cn3cc(C(F)(F)F)cc(Cl)c3n2)cc1 do in these assays?
SENP8 block-1: -150.2; PPC-1+TRAIL kill: 23.6; C8 TRAIL sens: 20.3; SENP7 block: 82.2*; SENP8 block-2: 33.8; SENP6 block: 74.5*; SENP8 confirm: 59.0*; SENP6 conf: 76.8*; SENP7 confirm: 86.2*; Casp3 select: 57.9*; Luc interf: 45.5

What do the screens show for `COc1cccc(-c2nc3ccc(O)cc3c(=O)o2)c1`?
SENP8 block-1: -35.8; PPC-1+TRAIL kill: 12.5; C8 TRAIL sens: -1.6; SENP7 block: 87.1*; SENP8 block-2: 73.7*; SENP6 block: 88.6*; SENP8 confirm: -5.7; SENP6 conf: 80.8*; SENP7 confirm: 96.3*; Casp3 select: 80.0*; Luc interf: 87.1*

What do the screens show for `O=c1c(C=NCc2cccnc2)c(C(F)(F)F)[nH]n1-c1nc2ccccc2s1`?
SENP8 block-1: 4.2; C8 TRAIL sens: 44.9; SENP7 block: 98.9*; SENP8 block-2: 97.2*; SENP6 block: 97.2*; SENP8 confirm: 99.8*; SENP6 conf: 100.8*; SENP7 confirm: 103.2*; Casp3 select: 99.1*; Luc interf: 99.0*

Results for Cc1nn(CCCC(=O)NCCCN2CCN(C)CC2)c(=O)c2c1sc1ccccc12 ?
SENP8 block-1: -26.4; C8 TRAIL sens: 1.5; SENP7 block: 3.8; SENP8 block-2: 5.9; SENP6 block: -6.1

What do the screens show for `COc1ccccc1NC(=S)N1CCC(C(=O)c2ccc(F)cc2)CC1`?
SENP8 block-1: 18.3; PPC-1+TRAIL kill: -5.7; C8 TRAIL sens: -2.1; SENP7 block: -2.1; SENP8 block-2: -0.2; SENP6 block: -18.0

What do the screens show for `CSc1ccc(/C=N/NC(=O)c2cc(O)cc(O)c2)cc1`?
SENP8 block-1: -169.4; PPC-1+TRAIL kill: 21.5; C8 TRAIL sens: 46.5; SENP7 block: 43.4; SENP8 block-2: 22.1; SENP6 block: 58.2*; SENP8 confirm: 59.1*; SENP6 conf: 57.9*; SENP7 confirm: 84.4*; Casp3 select: 65.2*; Luc interf: 64.9*

Results for CNC(C)C(=O)NC(C(=O)NC(C)C(=O)Nc1cccc2ccccc12)C(C)C (stereo not given) ?
SENP8 block-1: -46.3; C8 TRAIL sens: 0.7

What do the screens show for `CN(C(=O)CN1C(=O)NC(c2ccccc2)(c2ccccc2)C1=O)C1CCS(=O)(=O)C1` (stereo not given)?
SENP8 block-1: 20.8; C8 TRAIL sens: -17.5; SENP7 block: 3.1; SENP8 block-2: 6.0; SENP6 block: 4.1

What do the screens show for `O=c1c2c3c(sc2nc2n1CCCCC2)CCCC3`?
SENP8 block-1: 4.5; PPC-1+TRAIL kill: 4.1; C8 TRAIL sens: 10.3; SENP7 block: 32.8; SENP8 block-2: 21.4; SENP6 block: 61.5*; SENP8 confirm: 22.0; SENP6 conf: 44.6; SENP7 confirm: 57.2*; Casp3 select: 56.3*; Luc interf: 15.9

Results for COc1ccc2occ(C(=O)c3cccs3)c2c1 ?
SENP8 block-1: 8.9; PPC-1+TRAIL kill: 10.5; C8 TRAIL sens: 29.4; SENP7 block: 52.4*; SENP8 block-2: 29.7; SENP6 block: 68.6*; SENP8 confirm: 55.6*; SENP6 conf: 57.8*; SENP7 confirm: 84.3*; Casp3 select: 51.6*; Luc interf: 62.0*

What do the screens show for `N/C(=N\OC(=O)c1ccoc1)c1ccc(Br)cc1`?
SENP8 block-1: 3.6; C8 TRAIL sens: 37.7; SENP7 block: 90.8*; SENP8 block-2: 84.1*; SENP6 block: 92.7*; SENP8 confirm: 75.6*; SENP6 conf: 71.4*; SENP7 confirm: 94.1*; Casp3 select: 74.8*; Luc interf: 70.4*

How did Oc1ccc(-c2nc3ccccc3s2)cc1 do in these assays?
SENP8 block-1: -437.4; PPC-1+TRAIL kill: 32.3; C8 TRAIL sens: 62.0*; SENP7 block: 99.3*; SENP8 block-2: 96.1*; SENP6 block: 97.6*; SENP8 confirm: 98.6*; SENP6 conf: 99.1*; SENP7 confirm: 102.0*; Casp3 select: 95.3*; Luc interf: 95.3*

What do the screens show for `Cc1csc(=O)n1CCC(=O)N(C)Cc1c(F)cccc1Cl`?
SENP8 block-1: 4.7; C8 TRAIL sens: -0.8; SENP7 block: -7.9; SENP8 block-2: -4.7; SENP6 block: -9.0

What do the screens show for `O=C(/C=C/c1ccc([N+](=O)[O-])cc1)Nc1cccc(S(=O)(=O)NC2=NCCCCC2)c1`?
SENP8 block-1: 0.3; C8 TRAIL sens: 37.0; SENP7 block: -1.8; SENP8 block-2: -12.4; SENP6 block: -3.7

Results for C(=N\N=C\c1ccccn1)/c1ccccn1 ?
SENP8 block-1: -11.8; C8 TRAIL sens: 14.8; SENP7 block: -3.0; SENP8 block-2: 0.2; SENP6 block: -3.2

Results for COc1ccc(COC(=O)c2c(C)nn(-c3ccccc3)c2Cl)cc1 ?
SENP8 block-1: 6.2; C8 TRAIL sens: -3.8; SENP7 block: 18.3; SENP8 block-2: 30.3; SENP6 block: 61.5*; SENP8 confirm: 29.4; SENP6 conf: 32.5; SENP7 confirm: 53.8*; Casp3 select: 30.0; Luc interf: 14.9

Results for Cc1cccc(C(=O)O/N=C2\CCCc3ccccc32)c1 ?
SENP8 block-1: 4.3; PPC-1+TRAIL kill: -5.5; C8 TRAIL sens: 15.7; SENP7 block: 90.1*; SENP8 block-2: 64.7*; SENP6 block: 91.6*; SENP8 confirm: 42.9; SENP6 conf: 88.3*; SENP7 confirm: 97.8*; Casp3 select: 77.8*; Luc interf: 63.5*

Results for COc1cccc(NC(=O)Nc2ccccc2Br)c1 ?
SENP8 block-1: 3.5; PPC-1+TRAIL kill: -3.9; C8 TRAIL sens: 2.2; SENP7 block: 82.2*; SENP8 block-2: 66.0*; SENP6 block: 89.5*; SENP8 confirm: 76.6*; SENP6 conf: 77.9*; SENP7 confirm: 93.8*; Casp3 select: 69.8*; Luc interf: 36.5

High-throughput results deposited in PubChem BioAssay by Sanford-Burnham Center for Chemical Genomics.
